AID504770: growth inhibition of E. coli YBA685, primary screen, V. cholerae RctB inhibitors; E. coli YBA685 rctB-dependent plasmid, OD600 growth, 3 h; hits give low values; z-score (no concentration beside the values); 0.27% of 130,000 active; in the data active means z-score below about -2, passing the limit was not always enough
CapD inh: Bacillus anthracis CapD inhibitors, primary screen, biochemical, fluorescence intensity; purified CapD enzyme, fluorescence intensity read-out; hits give low values; z-score (concentration not given with the values); AID 492967, 2010; CapD gamma-glutamyltranspeptidase (Bacillus anthracis Ames Ancestor); 0.23% of 140,000 active; in the data active means z-score mostly below about -2.9, no sharp cut-off; inactive means mostly above about -1.9
Of the large screens only hits and unclear results are named; the others gave an inactive call. The list is not random: actives were taken first. Their share in the collection is about 0.36%.

CCc1c(C)nc(N)nc1N1NC1=S	none
O=C(/C=C/c1ccco1)/C=C/c1ccco1	none
Cc1ccc(S(=O)(=O)C(C#N)=C2SCCS2)cc1	none
N#CSc1c(Cl)nc2sccn12	AID504770 -4.3
CCOC(=O)c1c(NC(C)=O)nc(SC)n1Cc1cccs1	none
COc1ccc(N2C(=O)C(O)=CC2(OC)c2ccccc2)cc1 (centres undefined)	CapD inh -4.5
CCn1cc(C(=O)O)c(=O)c2cc(Cl)ccc21	none
CCOC(=O)/C=C1\SCC(=O)N1CCCCN1C(=O)c2ccccc2C1=O	none (no result: CapD inh)
O=c1cccc2n1CC1CC2CN(c2nc(N3CCCCC3)nc(N3CCCCC3)n2)C1 (centres undefined)	AID504770 -2.7 (no result: CapD inh)
O=C(/C=C/c1ccco1)C1(O)CCCCC1	CapD inh -5.6
CCCCCn1c(=O)[nH]c2cc(C(=O)N3CCN(C4CCCCC4)CC3)ccc2c1=O	none
NS(=O)(=O)c1ccc(C(=O)N/N=C/c2ccc([N+](=O)[O-])o2)cc1	none (no result: AID504770)
O=C1c2ccccc2-c2onc3ccc(Oc4ccccc4)c1c23	none (no result: AID504770)
CCOC(=O)c1c(NC(C)=O)nc(SC)n1Cc1ccco1	CapD inh -11
N=c1occ(C(=O)c2cc(Cl)ccc2O)cc1C(=O)NC1CC1	none (no result: CapD inh)
CCN(CC)C(=O)COc1ccc2c(CC(=O)O)coc2c1	AID504770 -2.6 (no result: CapD inh)
O=C(O)c1cc(N2C(=O)/C(=C/c3ccc([N+](=O)[O-])cc3)C=C2c2ccccc2)ccc1O	none (no result: AID504770)
CNc1sc2c(O)cc(=O)[nH]c2c1C#N	none
O=C(O)c1cn(-c2ccc(F)cc2)c2cc(N3CCNCC3)c(F)cc2c1=O	AID504770 -3.5 (no result: CapD inh)
CCOC(=O)Oc1c(Cl)cc2oc(=O)sc2c1Br	CapD inh -5.3
CCc1c(C)[nH]c(N)nc1=S	CapD inh -4.4
CCn1cc(C(=O)O)c(=O)c2cc(F)c(N3CCN(C(=S)NC(=O)c4c(-c5ccccc5)noc4C)CC3)cc21	none
COc1ccc(CN(Cc2nc3ccccc3c(=O)[nH]2)C(=O)NCc2ccccc2)cc1	AID504770 -3.5 (no result: CapD inh)
COc1cc(C2NC(=O)NC(c3ccc(O)c(OC)c3)C23C(=O)NC(=O)NC3=O)ccc1O (centres undefined)	none
O=C1c2ccccc2-c2onc3ccc(Oc4c(F)c(F)c(F)c(F)c4F)c1c23	AID504770 -2.2 (no result: CapD inh)
O=C(O)c1cc(=O)c2cc(Br)ccc2o1	none
CCOc1cc2c(cc1OCC)C1C(C(=O)NCCOC)c3ccccc3C(=O)N1CC2 (centres undefined)	none
CN1CCN(S(=O)(=O)c2ccc3c(c2)oc(=O)c2cc(S(=O)(=O)N4CCN(C)CC4)ccc23)CC1	none
Cc1c(C(=O)O)sc2nc3n(c(=O)c12)CCC3	CapD inh -5.2 (no result: AID504770)
O=C(CCNc1n[nH]c(=O)[nH]c1=O)N/N=C/c1ccccn1	none
COC(=O)/C=C1\SCC(=O)N1CC(=O)c1ccccc1	none (no result: CapD inh)
O=C(NCCSc1ccc(Cl)cc1)Nc1ccccc1	AID504770 -4.5
CC(=NCCc1ccccc1)C1=C(O)CSC1=O	none (no result: CapD inh)
CCOc1ccc(CC(=O)NCC(c2ccc(OC)cc2)N2CCOCC2)cc1 (centres undefined)	none (no result: CapD inh)
CCCN1CCN(C(=O)c2sc3nc4n(c(=O)c3c2C)CCCC4)CC1	none
O=c1cccc2n1CC1CC2CN(c2nc(N3CCCC3)nc(N3CCCC3)n2)C1 (centres undefined)	none (no result: AID504770)
CC(=O)Nc1nc2ccccc2nc1Cl	CapD inh -7.6
N#CC1=C(N)n2c(s/c(=C\c3c(F)cccc3Cl)c2=O)=C(C#N)C1c1c(F)cccc1Cl (centres undefined)	none (no result: AID504770)
Nc1c(Nc2ccc(F)cc2)sc2c(O)cc(=O)[nH]c12	CapD inh -4.1
CC(=NCCc1ccc(F)cc1)C1=C(O)c2ccccc2C1=O	CapD inh -4.8
CCOC(=O)c1cn(CC)c2cc(N3CCCC3)c(F)cc2c1=O	none
N#CC(C#N)=Cc1c(Cl)nc2sccn12	none (no result: CapD inh)
Cc1cc(C(=O)Nc2cccnc2)no1	none
CCc1[nH]c(=O)c(C#N)c2c1CCCC2	none
Cc1nc(Cc2nnc(SCC(=O)NC(C)(C)C)o2)cs1	none (no result: CapD inh)
C1=CSC(=C2SC=CS2)S1	AID504770 -3.6 (no result: CapD inh)
Cc1nc(Cc2nnc(SCC(=O)NCC34CC5CC(CC(C5)C3)C4)o2)cs1	AID504770 -2.8 (no result: CapD inh)
COc1ccccc1N/C(SCc1ccccc1)=C(/C(Cl)=C(Cl)Cl)[N+](=O)[O-]	none (no result: AID504770)
COC(=O)C(C(=O)OC)c1nc2ccccc2nc1Cl	none (no result: CapD inh)
O=C(O)c1cn(-c2ccc(F)cc2)c2cc(N3CCN(CC(F)(F)F)CC3)c(F)cc2c1=O	none (no result: AID504770)
COc1ccc(-c2onc(C(F)(F)F)c2-c2cnn(-c3ccccc3)c2)c(O)c1	none (no result: CapD inh)
CCn1cc(C(=O)O)c(=O)c2cc3c(cc21)OCO3	AID504770 -3.8
CCCN(CCC)Cc1nnc(-c2cccc(Br)c2)o1	none
N#Cc1cc(Cl)ccc1Nc1ncnc(N)n1	AID504770 -2.4
Cc1ccc(N=NN(C)C)cc1	AID504770 -6.7
O=C(O)c1cn(C2CC2)c2cc(N3CCN(C(=S)S)CC3)c(F)cc2c1=O	AID504770 -8.3
CCn1cc(C(=O)O)c(=O)c2cc(F)c(N3CCN(C(=S)NC)CC3)cc21	AID504770 -7.2
CCc1[nH]c(=S)[nH]c(=O)c1C#N	CapD inh -6.5
COc1ccc(C2CC(=O)C3=C(C2)Nc2ccccc2NC3c2cc(Br)c(O)c(OC)c2)cc1OC (centres undefined)	none (no result: AID504770)
O=C(Nc1nn2cc(-c3ccccc3)nc2s1)c1ccccc1	none (no result: CapD inh)
Cc1nonc1NC(=O)Nc1cccnc1	AID504770 -2
CCOc1cc2c(cc1OCC)C1C(C(=O)NCCC(C)C)c3ccccc3C(=O)N1CC2 (centres undefined)	AID504770 -2.9
C=CCN1C(=O)CS/C1=C(\C#N)S(=O)(=O)c1ccc(C)cc1	AID504770 -2.9
COC(=O)c1cc2c(cc1NC(=O)C1CCCN(S(=O)(=O)N3CCOCC3)C1)OCO2 (centres undefined)	none
Cc1ccc(C=Nc2ccc(C)cc2)cc1	none (no result: AID504770)
CN1/C(=C\C=C2C(=O)CC(C)(C)CC2=O)C(C)(C)c2ccccc21	none
COCCNC(=O)CCc1nc(OC)cc(OC)n1	none (no result: AID504770)
O=c1ccc2cc3c([nH]c4ccc(Br)cc43)oc-2c1O	CapD inh -7.8
O=C(Cc1ccc(S(=O)(=O)N2CCCCC2)s1)N1CCc2ccccc21	none (no result: CapD inh)
O=C(COc1ccccc1)N1N=C2CCCCC2C1(O)C(F)(F)F (centres undefined)	none (no result: AID504770)
CCN(CC)C(=O)COc1ccc2ccc(=O)oc2c1	none (no result: CapD inh)
COc1ccc(CCN(Cc2nc3ccccc3c(=O)[nH]2)C(=O)C(C)C)cc1	none (no result: CapD inh)
CN1CCN(S(=O)(=O)c2ccc3oc(=O)c4ncn(C)c4c3c2)CC1	AID504770 -2.4
O=C(NCCCSc1ccccc1)Nc1ccccc1	none (no result: CapD inh)
O=C(CCc1nc2ccccc2c(=O)[nH]1)NC1CCCCC1	none (no result: CapD inh)
CN(C)N=Nc1ccc(S(=O)(=O)NC(=O)Cc2ccccc2)cc1	none
COc1cc(OC)nc(CN2CC(C)OC(C)C2)n1 (centres undefined)	none (no result: AID504770)
CC(=O)N(C(C)=O)S(=O)(=O)c1ccc(N=NN(C)C)cc1	CapD inh -5.1
Cc1ccc(N2C(=O)C(O)=CC2(O)c2ccccc2)cc1 (centres undefined)	none
Nc1ncnc(Nc2ccc(Cl)c(Cl)c2)n1	none (no result: AID504770)
NC(=O)N/N=C/c1ccc([N+](=O)[O-])o1	AID504770 -3.5
CCCCOC(=O)Oc1cc2oc(=O)sc2cc1Br	none
COc1ccc(-c2ccc(Cc3cn4ccsc4n3)o2)cc1OC	none (no result: CapD inh)
CCC(=O)N1CCN(c2nc(C(C)C)nc3sc4c(c23)CCCC4)CC1	none (no result: CapD inh)
